Source: article PMC7862700, “An all-to-all approach to the identification of sequence-specific readers for epigenetic DNA modifications on cytosine”

Assays:
Experiment in all cases: DAPPL (digital affinity profiling via proximity ligation, sequencing); 10 mM Tris-HCl pH 7.5, 50 mM NaCl, 1 mM DTT, 4% glycerol, room temperature, 30 min; GST-TFs on glutathione beads, 16-mer random dsDNA library, 0.1% formaldehyde crosslink after washing; high values mean tight binding
Conditions in all cases: protein: recombinant; tags: N-terminal GST; dsDNA, one strand shown
[1] = target: T1, ERF (Homo sapiens, UniProt P50548 1-548)
T1 sequence: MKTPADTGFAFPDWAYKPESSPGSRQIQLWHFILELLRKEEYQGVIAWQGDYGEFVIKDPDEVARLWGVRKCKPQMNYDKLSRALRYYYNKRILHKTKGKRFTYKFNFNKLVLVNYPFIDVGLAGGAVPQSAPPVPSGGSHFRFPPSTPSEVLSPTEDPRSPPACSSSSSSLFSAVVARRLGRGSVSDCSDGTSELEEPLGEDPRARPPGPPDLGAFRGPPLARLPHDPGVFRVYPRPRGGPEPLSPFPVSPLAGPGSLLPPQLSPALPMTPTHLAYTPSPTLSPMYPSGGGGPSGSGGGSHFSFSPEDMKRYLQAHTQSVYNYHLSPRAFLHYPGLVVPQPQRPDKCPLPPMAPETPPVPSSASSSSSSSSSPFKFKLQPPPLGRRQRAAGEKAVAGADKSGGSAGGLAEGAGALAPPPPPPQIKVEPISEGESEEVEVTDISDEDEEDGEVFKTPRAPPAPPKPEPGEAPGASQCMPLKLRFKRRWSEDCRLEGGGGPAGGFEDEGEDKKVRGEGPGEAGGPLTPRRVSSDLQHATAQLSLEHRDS
Outline: (§1)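 After expression in yeast as GST fusions, human transcription factors were bound to glutathione beads, DNA-barcoded and mixed with a tag-only sample. The pools were incubated with 200 nmole of a 16-mer random double-stranded DNA library in Tris/NaCl/DTT/glycerol buffer (30 min, room temperature), washed and crosslinked with 0.1% formaldehyde. Proximity ligation with BsaI/T4 ligase ran for 1 h at 37 °C, before PCR amplification and sequencing on an Illumina NextSeq500. Binding signal is a hexamer's read frequency for a factor divided by its frequency for the tag-only sample.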

[2] = target: T2, ETV3L (Homo sapiens, UniProt Q6ZN32 1-361)
T2 sequence: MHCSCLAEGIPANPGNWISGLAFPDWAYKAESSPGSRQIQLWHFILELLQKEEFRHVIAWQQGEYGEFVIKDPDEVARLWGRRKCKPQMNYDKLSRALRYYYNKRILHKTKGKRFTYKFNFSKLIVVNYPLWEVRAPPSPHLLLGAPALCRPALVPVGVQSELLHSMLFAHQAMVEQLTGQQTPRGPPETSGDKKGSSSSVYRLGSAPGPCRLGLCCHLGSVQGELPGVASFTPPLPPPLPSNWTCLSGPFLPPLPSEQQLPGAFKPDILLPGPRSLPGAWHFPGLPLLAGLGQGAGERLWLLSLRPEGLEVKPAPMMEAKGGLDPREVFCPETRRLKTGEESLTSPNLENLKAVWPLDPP
Outline: as §1

[3] = target: T3, ETS2 (Homo sapiens, UniProt P15036 1-469)
T3 sequence: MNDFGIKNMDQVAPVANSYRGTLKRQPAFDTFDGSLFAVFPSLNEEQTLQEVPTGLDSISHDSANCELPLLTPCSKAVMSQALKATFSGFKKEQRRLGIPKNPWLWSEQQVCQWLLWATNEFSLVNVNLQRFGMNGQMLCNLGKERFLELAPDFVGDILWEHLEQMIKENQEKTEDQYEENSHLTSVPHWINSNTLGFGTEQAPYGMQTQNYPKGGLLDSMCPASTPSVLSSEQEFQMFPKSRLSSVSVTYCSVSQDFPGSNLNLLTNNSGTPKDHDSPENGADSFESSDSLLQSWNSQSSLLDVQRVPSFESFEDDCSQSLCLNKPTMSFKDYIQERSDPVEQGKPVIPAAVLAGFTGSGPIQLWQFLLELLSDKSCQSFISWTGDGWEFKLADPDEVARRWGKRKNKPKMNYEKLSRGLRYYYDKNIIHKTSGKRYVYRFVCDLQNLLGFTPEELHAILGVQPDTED
Outline: as §1

[4] = target: T4, SPDEF (Homo sapiens, UniProt O95238 1-335)
T4 sequence: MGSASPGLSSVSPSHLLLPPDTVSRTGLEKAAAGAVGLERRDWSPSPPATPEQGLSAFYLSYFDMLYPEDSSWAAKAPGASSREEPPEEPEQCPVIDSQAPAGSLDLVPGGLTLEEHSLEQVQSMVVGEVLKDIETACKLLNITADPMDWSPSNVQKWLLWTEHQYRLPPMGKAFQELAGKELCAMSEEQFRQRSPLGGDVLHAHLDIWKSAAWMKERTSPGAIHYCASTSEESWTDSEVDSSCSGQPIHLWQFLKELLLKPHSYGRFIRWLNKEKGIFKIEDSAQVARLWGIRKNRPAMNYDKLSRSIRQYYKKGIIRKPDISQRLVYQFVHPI
Outline: as §1

[5] = target: T5, ETV7 (Homo sapiens, UniProt Q9Y603 1-341)
T5 sequence: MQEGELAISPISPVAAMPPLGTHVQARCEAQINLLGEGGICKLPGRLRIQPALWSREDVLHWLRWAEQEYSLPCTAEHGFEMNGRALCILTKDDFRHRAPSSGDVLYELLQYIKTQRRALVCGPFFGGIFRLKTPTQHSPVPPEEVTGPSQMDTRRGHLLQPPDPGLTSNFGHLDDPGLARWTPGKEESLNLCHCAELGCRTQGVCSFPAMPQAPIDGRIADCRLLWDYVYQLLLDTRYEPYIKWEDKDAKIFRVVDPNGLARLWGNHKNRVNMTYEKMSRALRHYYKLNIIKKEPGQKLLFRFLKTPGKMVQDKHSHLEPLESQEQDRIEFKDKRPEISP
Outline: as §1

[6] = target: T6, ELF5 (Homo sapiens, UniProt Q9UKW6-2 1-255)
T6 sequence: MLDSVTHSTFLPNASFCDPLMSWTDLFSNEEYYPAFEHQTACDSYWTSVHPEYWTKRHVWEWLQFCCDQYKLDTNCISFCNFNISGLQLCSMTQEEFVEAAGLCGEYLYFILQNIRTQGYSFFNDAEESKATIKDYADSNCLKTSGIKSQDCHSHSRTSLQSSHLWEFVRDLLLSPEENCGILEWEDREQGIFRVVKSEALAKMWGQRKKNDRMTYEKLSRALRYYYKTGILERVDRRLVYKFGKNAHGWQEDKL
Outline: as §1

[7] = target: T7, ETV3 (Homo sapiens, UniProt P41162-2 1-143)
T7 sequence: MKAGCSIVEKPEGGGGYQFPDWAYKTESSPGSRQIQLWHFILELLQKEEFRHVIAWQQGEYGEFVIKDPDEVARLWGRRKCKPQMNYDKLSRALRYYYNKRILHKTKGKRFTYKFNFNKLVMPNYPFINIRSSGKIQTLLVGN
Outline: as §1

[8] = target: ETV6 (Homo sapiens, UniProt P41212 1-452)
ETV6, sequence (P41212 whole entry): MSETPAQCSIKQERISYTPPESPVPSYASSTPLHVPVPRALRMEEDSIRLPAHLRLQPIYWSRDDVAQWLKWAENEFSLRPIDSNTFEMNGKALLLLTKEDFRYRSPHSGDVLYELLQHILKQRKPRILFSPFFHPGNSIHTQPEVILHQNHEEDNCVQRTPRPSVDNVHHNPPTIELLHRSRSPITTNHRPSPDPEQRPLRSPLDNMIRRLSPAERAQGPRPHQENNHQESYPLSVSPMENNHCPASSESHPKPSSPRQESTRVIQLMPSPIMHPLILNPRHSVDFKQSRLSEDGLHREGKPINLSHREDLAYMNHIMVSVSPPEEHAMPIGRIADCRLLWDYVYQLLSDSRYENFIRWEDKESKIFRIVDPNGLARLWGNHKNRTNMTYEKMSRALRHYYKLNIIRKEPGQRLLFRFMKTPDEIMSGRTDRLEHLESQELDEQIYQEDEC
Outline: as §1

Row | Sequence | binding signal [1] | binding signal [2] | binding signal [3] | binding signal [4] | binding signal [5] | binding signal [6] | binding signal [7] | binding signal [8]
1 | CTTGCG | 1.41 fold enrichment (6-mer frequency, TF over GST control) | 1.39 fold enrichment (6-mer frequency, TF over GST control) | 1.28 fold enrichment (6-mer frequency, TF over GST control) | 1.25 fold enrichment (6-mer frequency, TF over GST control) | 1.3 fold enrichment (6-mer frequency, TF over GST control) | 1.28 fold enrichment (6-mer frequency, TF over GST control) | 1.42 fold enrichment (6-mer frequency, TF over GST control) | 1.37 fold enrichment (6-mer frequency, TF over GST control)
2 | GATTCT | 1.13 fold enrichment (6-mer frequency, TF over GST control) | 1.17 fold enrichment (6-mer frequency, TF over GST control) | 1.23 fold enrichment (6-mer frequency, TF over GST control) | 1.09 fold enrichment (6-mer frequency, TF over GST control) | 1.23 fold enrichment (6-mer frequency, TF over GST control) | 1.11 fold enrichment (6-mer frequency, TF over GST control) | 1.28 fold enrichment (6-mer frequency, TF over GST control) | 1.19 fold enrichment (6-mer frequency, TF over GST control)
3 | GTATTT | 1.47 fold enrichment (6-mer frequency, TF over GST control) | 1.62 fold enrichment (6-mer frequency, TF over GST control) | 1.7 fold enrichment (6-mer frequency, TF over GST control) | 1.64 fold enrichment (6-mer frequency, TF over GST control) | 1.73 fold enrichment (6-mer frequency, TF over GST control) | 1.62 fold enrichment (6-mer frequency, TF over GST control) | 1.53 fold enrichment (6-mer frequency, TF over GST control) | 1.79 fold enrichment (6-mer frequency, TF over GST control)
4 | CCTCTA | 1.34 fold enrichment (6-mer frequency, TF over GST control) | 1.38 fold enrichment (6-mer frequency, TF over GST control) | 1.46 fold enrichment (6-mer frequency, TF over GST control) | 1.32 fold enrichment (6-mer frequency, TF over GST control) | 1.36 fold enrichment (6-mer frequency, TF over GST control) | 1.48 fold enrichment (6-mer frequency, TF over GST control) | 1.33 fold enrichment (6-mer frequency, TF over GST control) | 1.3 fold enrichment (6-mer frequency, TF over GST control)
5 | CGTTTC | 1.74 fold enrichment (6-mer frequency, TF over GST control) | 1.64 fold enrichment (6-mer frequency, TF over GST control) | 1.74 fold enrichment (6-mer frequency, TF over GST control) | 1.75 fold enrichment (6-mer frequency, TF over GST control) | 1.98 fold enrichment (6-mer frequency, TF over GST control) | 2.04 fold enrichment (6-mer frequency, TF over GST control) | 1.83 fold enrichment (6-mer frequency, TF over GST control) | 1.95 fold enrichment (6-mer frequency, TF over GST control)
6 | TGGCTT | 1.27 fold enrichment (6-mer frequency, TF over GST control) | 1.17 fold enrichment (6-mer frequency, TF over GST control) | 1.26 fold enrichment (6-mer frequency, TF over GST control) | 1.11 fold enrichment (6-mer frequency, TF over GST control) | 1.31 fold enrichment (6-mer frequency, TF over GST control) | 1.18 fold enrichment (6-mer frequency, TF over GST control) | 1.18 fold enrichment (6-mer frequency, TF over GST control) | 1.29 fold enrichment (6-mer frequency, TF over GST control)
7 | CTTGGG | 1.47 fold enrichment (6-mer frequency, TF over GST control) | 1.26 fold enrichment (6-mer frequency, TF over GST control) | 1.28 fold enrichment (6-mer frequency, TF over GST control) | 1.21 fold enrichment (6-mer frequency, TF over GST control) | 1.3 fold enrichment (6-mer frequency, TF over GST control) | 1.19 fold enrichment (6-mer frequency, TF over GST control) | 1.26 fold enrichment (6-mer frequency, TF over GST control) | 1.23 fold enrichment (6-mer frequency, TF over GST control)
8 | TCGCTT | 1.21 fold enrichment (6-mer frequency, TF over GST control) | 1.24 fold enrichment (6-mer frequency, TF over GST control) | 1.34 fold enrichment (6-mer frequency, TF over GST control) | 1.18 fold enrichment (6-mer frequency, TF over GST control) | 1.29 fold enrichment (6-mer frequency, TF over GST control) | 1.21 fold enrichment (6-mer frequency, TF over GST control) | 1.24 fold enrichment (6-mer frequency, TF over GST control) | 1.22 fold enrichment (6-mer frequency, TF over GST control)
9 | TACGAT | 1.07 fold enrichment (6-mer frequency, TF over GST control) | 1.13 fold enrichment (6-mer frequency, TF over GST control) | 1.15 fold enrichment (6-mer frequency, TF over GST control) | 1.11 fold enrichment (6-mer frequency, TF over GST control) | 1.07 fold enrichment (6-mer frequency, TF over GST control) | 1.03 fold enrichment (6-mer frequency, TF over GST control) | 1 fold enrichment (6-mer frequency, TF over GST control) | 1.03 fold enrichment (6-mer frequency, TF over GST control)
10 | CTAATG | 1.2 fold enrichment (6-mer frequency, TF over GST control) | 1.17 fold enrichment (6-mer frequency, TF over GST control) | 1.25 fold enrichment (6-mer frequency, TF over GST control) | 1.11 fold enrichment (6-mer frequency, TF over GST control) | 1.3 fold enrichment (6-mer frequency, TF over GST control) | 1.23 fold enrichment (6-mer frequency, TF over GST control) | 1.16 fold enrichment (6-mer frequency, TF over GST control) | 1.3 fold enrichment (6-mer frequency, TF over GST control)
11 | CTTGTA | 1.45 fold enrichment (6-mer frequency, TF over GST control) | 1.26 fold enrichment (6-mer frequency, TF over GST control) | 1.44 fold enrichment (6-mer frequency, TF over GST control) | 1.45 fold enrichment (6-mer frequency, TF over GST control) | 1.17 fold enrichment (6-mer frequency, TF over GST control) | 1.36 fold enrichment (6-mer frequency, TF over GST control) | 1.48 fold enrichment (6-mer frequency, TF over GST control) | 1.37 fold enrichment (6-mer frequency, TF over GST control)
12 | AACATA | 1.32 fold enrichment (6-mer frequency, TF over GST control) | 1.24 fold enrichment (6-mer frequency, TF over GST control) | 1.23 fold enrichment (6-mer frequency, TF over GST control) | 1.19 fold enrichment (6-mer frequency, TF over GST control) | 1.31 fold enrichment (6-mer frequency, TF over GST control) | 1.3 fold enrichment (6-mer frequency, TF over GST control) | 1.27 fold enrichment (6-mer frequency, TF over GST control) | 1.27 fold enrichment (6-mer frequency, TF over GST control)
13 | TGACCG | 1.41 fold enrichment (6-mer frequency, TF over GST control) | 1.41 fold enrichment (6-mer frequency, TF over GST control) | 1.55 fold enrichment (6-mer frequency, TF over GST control) | 1.44 fold enrichment (6-mer frequency, TF over GST control) | 1.49 fold enrichment (6-mer frequency, TF over GST control) | 1.4 fold enrichment (6-mer frequency, TF over GST control) | 1.53 fold enrichment (6-mer frequency, TF over GST control) | 1.36 fold enrichment (6-mer frequency, TF over GST control)
14 | TCTGCT | 1.52 fold enrichment (6-mer frequency, TF over GST control) | 1.28 fold enrichment (6-mer frequency, TF over GST control) | 1.29 fold enrichment (6-mer frequency, TF over GST control) | 1.21 fold enrichment (6-mer frequency, TF over GST control) | 1.14 fold enrichment (6-mer frequency, TF over GST control) | 1.2 fold enrichment (6-mer frequency, TF over GST control) | 1.32 fold enrichment (6-mer frequency, TF over GST control) | 1.18 fold enrichment (6-mer frequency, TF over GST control)
15 | TTCTTC | 1.78 fold enrichment (6-mer frequency, TF over GST control) | 1.83 fold enrichment (6-mer frequency, TF over GST control) | 1.7 fold enrichment (6-mer frequency, TF over GST control) | 1.72 fold enrichment (6-mer frequency, TF over GST control) | 1.7 fold enrichment (6-mer frequency, TF over GST control) | 2.02 fold enrichment (6-mer frequency, TF over GST control) | 1.8 fold enrichment (6-mer frequency, TF over GST control) | 1.93 fold enrichment (6-mer frequency, TF over GST control)
